The labels stand for the following.
B1: PhoQ; a variant is named by its letters at X, in order, P23837 (parent)
chain: MKKLLRLFFPLSLRVRFLLATAAVVLVLSLAYGMVALIGYSVSFDKTTFRLLRGESNLFYTLAKWENNKLHVELPENIDKQSPTMTLIYDENGQLLWAQRDVPWLMKMIQPDWLKSNGFHEIEADVNDTSLLLSGDHSIQQQLQEVREDDDDAEMTHSVAVNVYPATSRMPKLTIVVVDTIPVELKSSYMVWSWFIYVLSANLLLVIPLLWVAAWWSLRPIEALAKEVRELEEHNRELLNPATTRELTSLVRNLNRLLKSERERYDKYRTTLTDLTHSLKTPLXXLQXXLRSLRSEKMSVSDAEPVMLEQISRISQQIGYYLHRASMRGGTLLSRELHPVAPLLDNLTSALNKVYQRKGVNISLDISPEISFVGEQNDFVEVMGNVLDNACKYCLEFVEISARQTDEHLYIVVEDDGPGIPLSKREVIFDRGQRVDTLRPGQGVGLAVAREITEQYEGKIVAGESMLGGARMEVIFGRQHSAPKDE

Over roughly 140,000 sequences, “enrichment ratio after two sorts for PhoP signalling” has its median near 0; the highest 2% begin near 11. The full list was thinned out, with the highest values kept by preference.

In this test the parent is B1. Description: enrichment ratio after two sorts for PhoP signalling (ratio (wild type AVST 3.29)); higher = more functional. The settings on record: with PhoP (E. coli).
For the variant WGSE, the enrichment ratio is no more than 0.25.

For the variant FYLD, the enrichment ratio was no more than 0.25.

With PSVE, the enrichment ratio is no more than 0.25.

With TCWN, the enrichment ratio turned out to be 14.9.

Consider KCQI, for which the enrichment ratio is no more than 0.25.

As to TCQQ, the enrichment ratio came out at 11.5.

For KSWN, the enrichment ratio is no more than 0.25.

Consider TCII, for which the enrichment ratio is no more than 0.25.

FCQI: the enrichment ratio was no more than 0.25.

Consider TCQI, for which the enrichment ratio was found to be 15.2.

As for TCQY, the enrichment ratio amounted to 31.4.

TCVQ: the enrichment ratio was no more than 0.25.

For the variant TCGQ, the enrichment ratio was no more than 0.25.

On to KCQY, for which the enrichment ratio was no more than 0.25.

In the case of TCIS, the enrichment ratio was no more than 0.25.

On to SLAF, for which the enrichment ratio amounted to 8.18.

With TQKA, the enrichment ratio is no more than 0.25.

For TAWY, the enrichment ratio was determined as 6.15.

With HCAS, the enrichment ratio is no more than 0.25.

On to TCMN, for which the enrichment ratio was 58.3.

For the variant TCQK, the enrichment ratio was 14.2.

As to TCQA, the enrichment ratio was found to be 16.2.

Consider TYMN, for which the enrichment ratio worked out at 0.285.

TCVN: the enrichment ratio is 2.66.

Take TCQP: the enrichment ratio is no more than 0.25.

Regarding TCQF, the enrichment ratio was 6.94.

In the case of TCDN, the enrichment ratio was no more than 0.25.

With TCEN, the enrichment ratio was 0.333.

On to KCQA, for which the enrichment ratio is no more than 0.25.

As for SCQA, the enrichment ratio is no more than 0.25.

Take TCQN: the enrichment ratio was 23.

With MRIG, the enrichment ratio is no more than 0.25.

In the case of IPRI, the enrichment ratio is no more than 0.25.

With IFEI, the enrichment ratio was no more than 0.25.

CNHC: the enrichment ratio was no more than 0.25.

As to QRMF, the enrichment ratio was no more than 0.25.

Turning to HTHA, the enrichment ratio was no more than 0.25.

FCQL: the enrichment ratio is no more than 0.25.

As to TCQL, the enrichment ratio is 13.2.

Turning to KCQL, the enrichment ratio was no more than 0.25.

Take HESH: the enrichment ratio is no more than 0.25.

On to HECS, for which the enrichment ratio is 2.84.

For HEQY, the enrichment ratio was no more than 0.25.

HEQV: the enrichment ratio was found to be 25.5.

On to HECV, for which the enrichment ratio was found to be 15.4.

On to HEQP, for which the enrichment ratio is no more than 0.25.

As for HNSW, the enrichment ratio was no more than 0.25.

ERQE: the enrichment ratio was no more than 0.25.

Take SAFP: the enrichment ratio is no more than 0.25.

Turning to QGAG, the enrichment ratio was no more than 0.25.

As for QVAH, the enrichment ratio is no more than 0.25.

Consider TGQL, for which the enrichment ratio worked out at 5.01.

Turning to AGQL, the enrichment ratio was determined as 11.6.

In the case of AIQL, the enrichment ratio worked out at 11.7.

CGQL: the enrichment ratio was 14.3.

Regarding AQQL, the enrichment ratio is no more than 0.25.

For the variant ADQL, the enrichment ratio is no more than 0.25.

In the case of AKQL, the enrichment ratio was no more than 0.25.

With GGQL, the enrichment ratio was no more than 0.25.

WIQL: the enrichment ratio is no more than 0.25.

Take MQGH: the enrichment ratio was no more than 0.25.

In the case of FDDD, the enrichment ratio was no more than 0.25.

AMFM: the enrichment ratio is no more than 0.25.

For the variant PNFI, the enrichment ratio was no more than 0.25.

Regarding KCCR, the enrichment ratio is no more than 0.25.

On to RQPM, for which the enrichment ratio was no more than 0.25.

As to IGQV, the enrichment ratio is no more than 0.25.

As to GHHN, the enrichment ratio was no more than 0.25.

Regarding PRDV, the enrichment ratio is no more than 0.25.

With SEQG, the enrichment ratio turned out to be 17.8.

Regarding AQQG, the enrichment ratio was 12.7.

As to SLQG, the enrichment ratio was no more than 0.25.

For the variant AEQG, the enrichment ratio was no more than 0.25.

As to SQQG, the enrichment ratio stood at 6.66.

AKQG: the enrichment ratio is no more than 0.25.

Consider HAGM, for which the enrichment ratio was no more than 0.25.

In the case of HMVE, the enrichment ratio was no more than 0.25.

In the case of VFKE, the enrichment ratio is no more than 0.25.

Take HGRI: the enrichment ratio is no more than 0.25.

Turning to FPCA, the enrichment ratio was no more than 0.25.

With GKQD, the enrichment ratio is no more than 0.25.

For the variant TAHY, the enrichment ratio was determined as 27.1.

With NAHY, the enrichment ratio was no more than 0.25.

On to TAPI, for which the enrichment ratio is no more than 0.25.

In the case of AHHY, the enrichment ratio is no more than 0.25.

In the case of MAHY, the enrichment ratio was 20.2.

On to KAHY, for which the enrichment ratio is no more than 0.25.

For the variant NMRM, the enrichment ratio was no more than 0.25.

Consider YACT, for which the enrichment ratio was 0.253.

As to AICT, the enrichment ratio came out at 18.

On to EQCT, for which the enrichment ratio is no more than 0.25.

NICT: the enrichment ratio is no more than 0.25.

For AHCT, the enrichment ratio is no more than 0.25.

KACT: the enrichment ratio is no more than 0.25.

Take ANCT: the enrichment ratio was 21.

Take RICT: the enrichment ratio is no more than 0.25.

On to AACT, for which the enrichment ratio amounted to 12.4.

Regarding AQCT, the enrichment ratio was determined as 20.8.

Consider AWCT, for which the enrichment ratio was no more than 0.25.

For the variant SNCT, the enrichment ratio worked out at 8.8.

ALFD: the enrichment ratio was no more than 0.25.

Regarding SHFP, the enrichment ratio was 0.324.

On to WCTK, for which the enrichment ratio was no more than 0.25.

As to FYGE, the enrichment ratio is no more than 0.25.

MNPG: the enrichment ratio is no more than 0.25.

On to FEMT, for which the enrichment ratio came to 3.56.

With ENFC, the enrichment ratio is no more than 0.25.

Regarding SYCA, the enrichment ratio was no more than 0.25.

For the variant EDSI, the enrichment ratio was no more than 0.25.

As to QHNY, the enrichment ratio worked out at 27.5.

Consider QHNS, for which the enrichment ratio was 5.2.

On to THNH, for which the enrichment ratio amounted to 16.2.

As for SHNH, the enrichment ratio came to 1.34.

On to QHRH, for which the enrichment ratio is no more than 0.25.

In the case of QHRI, the enrichment ratio was no more than 0.25.

As to QHNH, the enrichment ratio came out at 13.9.

In the case of QHGY, the enrichment ratio is 8.42.

As for NHNH, the enrichment ratio is no more than 0.25.

On to LVRE, for which the enrichment ratio was no more than 0.25.

Consider EGNA, for which the enrichment ratio was no more than 0.25.

As to TEWR, the enrichment ratio was 6.71.

Take KSWS: the enrichment ratio was no more than 0.25.

Turning to TEWM, the enrichment ratio was 73.1.

In the case of TEWN, the enrichment ratio amounted to 9.81.

In the case of TEGM, the enrichment ratio stood at 4.56.

NIYL: the enrichment ratio is no more than 0.25.

On to TEYL, for which the enrichment ratio was 13.

Consider TEWG, for which the enrichment ratio worked out at 3.3.

Turning to TEWS, the enrichment ratio stood at 28.5.

For the variant TEWA, the enrichment ratio came out at 38.4.

On to YTYL, for which the enrichment ratio is no more than 0.25.

On to TERM, for which the enrichment ratio was no more than 0.25.

For the variant QHAH, the enrichment ratio was no more than 0.25.

On to DNQP, for which the enrichment ratio is no more than 0.25.

As to LKHW, the enrichment ratio was no more than 0.25.

With NWHW, the enrichment ratio was no more than 0.25.

In the case of WFMI, the enrichment ratio was no more than 0.25.

Regarding IWYG, the enrichment ratio was no more than 0.25.

With WQRD, the enrichment ratio was no more than 0.25.

Regarding HEYK, the enrichment ratio was no more than 0.25.

For RHGY, the enrichment ratio was no more than 0.25.

As to TEWD, the enrichment ratio came out at 13.

Regarding QEWD, the enrichment ratio turned out to be 4.99.

For the variant TEGL, the enrichment ratio was 13.2.

Consider TEAM, for which the enrichment ratio worked out at 16.4.

With TEEL, the enrichment ratio is no more than 0.25.

MEAM: the enrichment ratio is 9.82.

For the variant KSWL, the enrichment ratio was no more than 0.25.

As to NEAM, the enrichment ratio is no more than 0.25.

On to MEWL, for which the enrichment ratio was no more than 0.25.

For the variant KSWD, the enrichment ratio is no more than 0.25.

For TERL, the enrichment ratio is no more than 0.25.

On to TEWL, for which the enrichment ratio is 21.7.

(Values after a collection of fitness landscapes (doi:10.1126/science.1257360).)
